Most compounds without a hit are left out; they make up all but 4% or so of the library.
EBV LMP1 NFkB = Epstein-Barr LMP1 NF-kappaB reporter inhibition; LMP1-induced NF-kappaB luciferase reporter cells, luminescence; inhibition, % at 12.5 µM; 0.69% of 350,000 active; in the data active means inhibition above about 41%; inconclusive means no clear call, values can overlap the other calls;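 further: 0% = neutral control wells and 100% = reference inhibitor control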
MITF TRPM1 HTS = activators of MITF-driven TRPM1 promoter activity in SK-MEL-5 cells; SK-MEL-5 TRPM1-promoter luciferase, 24 h; % of positive control, neutral wells = 0; activation, % at 12.5 µM; 0.75% of 300,000 active; AID 588334;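 active means mean activation of at least 80% with every replicate also reaching 80%; inconclusive means mean reaches 80% but some replicate falls short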;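 further: 0% = neutral control wells and 100% = parthenolide positive control wells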
esBAF inh = blocks esBAF chromatin remodeling in mouse ES cells; reporter increase, % at 12.5 µM; 2% of 350,000 active; Bmi1-luciferase knock-in reporter, 24 h; 100% = twice the neutral-well signal; AID 602393; in the data active means activation above about 40%; inconclusive means no clear call, values can overlap the other calls;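 further: 0% = median of the plate's neutral control wells and 100% = double that signal; a rise in the Bmi1 reporter signal indicates esBAF inhibition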
Wnt act = activates Wnt/beta-catenin signaling in a reporter cell assay | AID 743398 | activator, plate reader | 1.2% of 300,000 active | activation, % at 9.35 µM; in the data active means activation above about 30%, passing the limit was not always enough; inconclusive means no clear call, values can overlap the other calls;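 further: 0% = neutral control wells and 100% = positive control wells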
Statin myotox sup = suppressors of simvastatin-induced myotoxicity in C2C12 myotubes; ATP luminescence, 48 h; scaled: DMSO 0, geranylgeraniol control 100; rescue of ATP level, % at 7.49 µM; 0.78% of 330,000 active;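 active means mean ATP rescue above about 67%, or every replicate alone reaching that limit, limit read from the data, passing the limit was not always enough; inconclusive means no clear call, values can overlap the other calls; inactive means mean under the limit and some replicate under it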;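 further: myotubes were challenged with 10 µM simvastatin during compound exposure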
TRPM1 prom inh = reduces MITF-dependent TRPM1 promoter luciferase signal; SK-MEL-5 TRPM1 promoter luciferase, 24 h; 0.83% of 330,000 active; inhibition, % at 12.5 µM; AID 488899;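 active means mean inhibition across replicates of 60% or more, whatever share of single replicates reaches that level; inconclusive means some that reach 60%, reason not given; inactive means mean inhibition across replicates below 60%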
An asterisk follows results filed as active; ? = inconclusive; / = no result shown.

SMILES	EBV LMP1 NFkB	MITF TRPM1 HTS	esBAF inh	Wnt act	Statin myotox sup	TRPM1 prom inh
COc1ccc2[nH]c(=O)c(CNc3cccc(C)c3)cc2c1	-2.7	14.7	56.1*	/	29.2	-16.5
O=C(Cc1c(Cl)cccc1Cl)OCc1ccccn1	-14.8	?	48.7*	-1.2	1.8	-81.7
CCC(=O)NCc1cc(-c2nn(C)c(=O)c3ccccc23)ccc1C	23.5	/	2.4	-2.9	-4.3	-0.1
Cc1ccc(C(=O)n2nc(-c3ccccc3)nc2NCc2ccco2)cc1	4.4	26.1	12.2	3.9	-2.8	-20.9
CCOc1ccccc1C(=O)Nc1cccc(-c2ccc(N3CCOCC3)nn2)c1	-39.8	110.8*	62.8*	?	-46.8	-105.5
Cc1ccc(NC(=O)Nc2ccc3c(c2)CCC3)cc1C	1.1	8.5	/	5.1	/	-8.0
Cc1cc(C)n2nc(-c3ccc(Br)cc3)cc2n1	-46.6	/	34.8	45.1*	-26.0	-27.7
O=C(Nc1nc2cc3c(cc2s1)OCCO3)c1ccncc1	-1.6	62.2	/	16.6	/	-59.8
O=C(N/N=C/c1ccc([N+](=O)[O-])o1)c1ccc2c(c1)OCO2	-0.5	-97.5	/	9.1	/	98.0*
CCOC(=O)c1ccc(NC(=O)/C=C/c2cccs2)cc1	-48.4	87.7*	/	25.1	/	-89.2
COc1ccc(NC(=S)N2CCN(C(=O)c3ccco3)CC2)c(OC)c1	2.9	-7.5	-3.4	-2.7	-6.9	7.1
O=C(CCCn1c(=O)oc2ccccc21)Nc1ccccc1	-17.3	50.1	50.9*	4.7	6.1	-53.7
Cc1nc(NC(=O)CCc2ccccc2)sc1C	-29.2	65.9	56.7*	4.8	1.7	-68.0
CC(C)(C)N1CC(COc2ccccc2)OC1=O (stereo unspecified)	2.2	/	61.7*	9.8	3.1	-14.3
N#C/C(=C\c1c(N2CCN(c3ccccc3)CC2)nc2ccccn2c1=O)C(N)=O	-14.3	/	24.1	-1.0	24.9	/
O=c1cc(-c2ccccc2)oc2ccc(Cl)cc12	-15.2	/	/	47.0*	/	-48.7
O=C(Nc1ccc(OC(F)(F)F)cc1)c1[nH]ncc1[N+](=O)[O-]	-10.4	-69.4	/	3.0	/	70.1*
CCCCN1C(=O)NC(NC(C)=O)(C(F)(F)F)C1=O (stereo unspecified)	2.2	-2.6	-9.3	-2.1	105.4*	3.6
C[C@H]1CN([C@@H](C)CO)C(=O)c2cc(-c3cccnc3)cnc2O[C@@H]1CN(C)C(=O)C1CCCCC1	/	/	-0.9	/	6.4	/
O=C1c2ccccc2C(=O)N1CCC(c1ccc(F)cc1)c1ccco1 (stereo unspecified)	3.8	0.1	2.1	/	76.8*	-0.2
COc1cc2c(c(OC)c1OC)-c1ccc(OC)c(=O)cc1C(NC(=O)c1ccccc1)CC2 (stereo unspecified)	3.0	/	/	-23.2	/	33.2
c1ccc(CCCNCCCn2cnc3c(OCc4ccccc4)ncnc32)cc1	-2.9	-77.8	-3.8	-3.8	-6.4	77.9*
O=C(Nc1ccccc1C(=O)NCc1ccc(Cl)cc1)c1ccco1	-17.8	-3.2	-7.5	/	35.3	1.1
O=C(N/N=C/C=C/c1ccccc1)c1cccs1	-6.4	18.9	/	2.7	/	-12.6
Cc1ccc(C)c(S(=O)(=O)N2CCN(CC(=O)N3CCc4ccccc4C3)CC2)c1	56.8*	-1.9	/	/	/	1.5
SMILES	EBV LMP1 NFkB	MITF TRPM1 HTS	esBAF inh	Wnt act	Statin myotox sup	TRPM1 prom inh
CO[C@H]1CN(C)C(=O)c2cc(NC(=O)C3CCOCC3)ccc2OC[C@H](C)NC[C@@H]1C	/	/	-0.1	/	-5.6	/
Cn1c(=O)c2c(ncn2CC(=O)NCc2cccnc2)n(C)c1=O	-5.5	9.2	-16.9	/	106.5*	-6.5
C=CC(C)(C)c1[nH]cnc1/C=C1\NC(=O)C(C(C)C)NC1=O (stereo unspecified)	-9.1	-6.8	6.4	-1.7	-14.1	9.1
COc1ccccc1OCc1nc2ccccc2n1C	-24.9	44.1	47.6*	3.0	-1.3	-45.9
CCOC(=O)CC(=O)Nc1cc(Cl)ccc1O	0.8	-3.3	0.1	/	84.2*	5.0
Cc1cccc(NC(=O)N2CCCCCC2)c1	-7.4	33.5	43.3*	6.4	-5.7	-30.4
CN(C)c1ccc(C2C3CCCc4ccccc4C3=NN2C)cc1 (stereo unspecified)	-29.8	32.5	47.4*	1.0	-8.7	-27.0
Clc1ccccc1-c1nnc(-c2cccs2)o1	-25.8	53.9	46.0*	12.1	8.2	-56.9
COc1cccc(C(=O)/C=C/Nc2cccc(O)c2)c1	-4.9	-2.9	-41.1	0.6	13.3	1.0
Cc1noc(C)c1S(=O)(=O)N(C)C[C@H]1Oc2c(NS(=O)(=O)c3cn(C)cn3)cccc2C(=O)N([C@H](C)CO)C[C@@H]1C	-0.5	-2.0	-8.5	-1.5	-19.0	3.2
COc1ccc(NC(=O)C(=O)NCC2CCCN2S(=O)(=O)c2ccc(C)cc2)cc1 (stereo unspecified)	5.1	-71.2	-19.6	-1.7	-6.6	71.8*
CC(=O)Nc1ccc(S(=O)(=O)Nc2cccc3cccnc23)cc1	7.2	-5.4	3.9	0.5	23.8	5.6
COc1cccc(OCC(=O)O/N=C(\N)c2ccncc2)c1	-19.7	32.1	46.9*	7.3	2.1	-32.8
CNC1=C(N(C(C)=O)c2ccc(Br)cc2)C(=O)c2ccccc2C1=O	24.9	-105.8	/	-21.8	/	106.8*
Cc1c(C(=O)Nc2ccncc2)sc2nc(-c3ccc(F)cc3)cn12	12.8	28.1	23.5	-4.0	-21.0	-29.3
BrC(=C\c1ccccc1)/C=N/Nc1ccc2nncn2n1	-4.2	/	/	?	/	1.0
Cc1ccc(S(=O)(=O)N(CC(=O)NCc2ccco2)Cc2ccccc2F)cc1	-0.3	-4.2	1.7	/	66.7*	2.7
COc1ccc(NC(=O)CC2CCCCC2)cc1OC	-8.6	34.1	28.5	7.8	-1.8	-38.8
CC(=O)NC1C(OCc2cccc(Br)c2)OC(COC(C)=O)C(OC(C)=O)C1OC(C)=O (stereo unspecified)	8.9	4.3	-7.1	0.6	6.3	3.6
COc1ccc(-c2ccc([C@@H]3[C@@H](C#N)N(C(=O)NC4CCCCC4)[C@H]3CO)cc2)cc1	/	/	1.5	/	43.1	/
CCOC(=O)c1sc(NC(=O)c2ccc(Cl)s2)cc1C	-25.8	63.0	61.5*	24.5	-24.2	-69.9
CCCCn1nc(C(=O)NNC(=O)c2ccncc2)c2ccccc2c1=O	2.3	-3.6	2.9	/	4.1	3.4
FC(F)(F)c1nnc2c(Sc3ccccc3)nc3ccccc3n12	-43.1	/	/	11.8	/	58.7
O=C(CCc1c[nH]c2ccccc12)Nc1ccc(S(=O)(=O)Nc2ncccn2)cc1	3.9	9.4	0.4	-2.8	8.0	-10.4
CCCCOc1ccc(-c2nc(-c3cccnc3)no2)cc1	1.4	99.4*	6.6	/	22.1	-92.0
Cc1ccc(NC(=O)c2cc(-n3cnnc3)ccc2Cl)c(C)c1	-4.0	-8.6	/	-2.3	/	6.8
O=C(O)CC1S/C(=N\N=C2CCCCCC2)N(c2ccccc2)C1=O (stereo unspecified)	-3.8	0.2	/	-1.8	/	-0.7
Cc1ccc(OCC(=O)O/N=C(\N)c2ccccn2)cc1C	/	/	/	38.7*	/	/
C[C@H](CO)N1C[C@H](C)[C@H](CN(C)Cc2ccc(Oc3ccccc3)cc2)Oc2ccc(NC(=O)CCCCCC(=O)Nc3ccccc3N)cc2CC1=O	/	/	-5.0	/	-7.0	/
Cc1noc(C)c1S(=O)(=O)Nc1ccc2c(c1)C(=O)N([C@@H](C)CO)C[C@@H](C)[C@H](CN(C)Cc1ccc(Cl)c(Cl)c1)OCCCC[C@@H](C)O2	/	/	-0.2	/	120.8*	/

Screening data deposited in PubChem BioAssay by Broad Institute.
